# Measurements as given in PubChem BioAssay (Tox21).
# Values joined by “and” are separate entries in the source; they are usually repeats but may differ in a detail not shown here. Equal entries are not always repeated. Results filed as inconclusive are left out. Entries that show only a call come without a potency. Some structures have more than one record in an assay (separate samples or runs), and their calls can disagree. Active and inactive are the calls of the source. Calls come from the whole dose curve; as a rule, active = well fitted curve in the direction sought with a large enough effect in the repeat runs; inconclusive = weak or mixed curves; inactive = no such curve, though single readings can be large; an effect the other way counts as inactive or inconclusive.
# System: not listed separately
# Assay: Caspase-3/7 induction in CHO-K1 cells by small molecules, qHTS assay (AID 1346980); note: nearly all actives have a fitted effect of over 15% in size
# Details: CHO-K1 caspase-3/7 induction, Caspase-Glo luminescence, 17 h; series mostly up to 92.4 µM; caspase-3/7 activation: at the top concentration
# Method in brief: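 Wild-type cells were seeded at 1,500 per well and settled 5 hr at 37 C, 5% CO2, then exposed to DMSO-dissolved compounds for 17 hr. Caspase-Glo 3/7 reagent was added, and luminescence was read after 30min at room temperature.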
SMILES,outcome,caspase-3/7 activation
O=c1[nH]c(=O)n([C@H]2CCCO2)cc1F,inactive,–
C=CCNC(N)=S,inactive,–
c1ccc2c(c1)ccc1ccccc12,inactive,–
CC(=O)OCC(=O)[C@@]12N=C(C)O[C@@H]1C[C@H]1[C@@H]3CCC4=CC(=O)C=C[C@]4(C)[C@H]3[C@@H](O)C[C@@]12C,inactive,–
O=C(O)c1ccc(C(=O)O)cc1,inactive,–
CCCCCC1=CCCC1=O,inactive,–
CC(=O)c1ccccc1,inactive,–
Cc1ccc(N(C)C)cc1,inactive,–
CCCCCCCC(=O)OC,inactive,–
CCc1cccc(C)c1N,inactive,–
OCC(CO)(CBr)CBr,inactive,–
CN(C)CCCN,inactive,–
O=S1(=O)CC=CC1,–,-2.48% (inactive)
CC(C)(C)[C@@H](O)[C@@H](Cc1ccc(Cl)cc1)n1cncn1,inactive,–
C#CCN(C)Cc1ccccc1,inactive,–
C[Si](O[Si](C)(C)C)O[Si](C)(C)C,inactive,–

SMILES,outcome,caspase-3/7 activation
Oc1cccc2ccccc12,inactive,–
CCCCCC/C(C=O)=C\c1ccccc1,inactive,–
CCCCCCCCCCCCCCO,inactive,–
Nc1cc([N+](=O)[O-])ccc1O,inactive,–
O=C(O)c1cc(O)c(O)c(O)c1,inactive,–
O=C(O)c1ccc2c(c1)C(=O)OC2=O,inactive,–
O=C(Oc1ccccc1)c1ccccc1,inactive,–
OC[C@H]1O[C@@](CO)(O[C@H]2O[C@H](CO)[C@@H](O)[C@H](O)[C@H]2O)[C@@H](O)[C@@H]1O,inactive,–
O=c1[nH]c(=O)n([C@H]2C[C@H](O)[C@@H](CO)O2)cc1Br,inactive,–
CC(=O)CC(=O)Nc1ccccc1C,inactive,–
Fc1ccc(Br)cc1,inactive,–
CC(c1cc2ccccc2s1)N(O)C(N)=O (stereo unspecified),inactive,–
C=CCOC(=O)c1ccccc1C(=O)OCC=C,inactive,–
CC1CCC(C(C)C)C(O)C1 (stereo unspecified),inactive,–
Cc1cccnc1,inactive,–

# System: not listed separately
# Assay: Caspase-3/7 induction in HepG2 cells by small molecules, qHTS cell viability counter screen (AID 1346981); note: nearly all actives have a fitted effect of over 30% in size; note: potency is the fitted concentration of half-maximal effect
# Details: CellTiter-Fluor fluorescence, 17 h; series mostly up to 92.4 µM; activity change, negative = cytotoxicity: at the top concentration
# Method in brief: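 CellTiter-Fluor fluorescence measured viability in the same wells used for Caspase-Glo 3/7. HepG2 (wild type) at 2,000 cells/well were pre-incubated 5 hr, dosed, and given reagent at 16 hr, with 1 hr further at 37C.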
SMILES,Potency,"activity change, negative = cytotoxicity"
O=c1[nH]c(=O)n([C@H]2CCCO2)cc1F,inactive,–
C=CCNC(N)=S,inactive,–
c1ccc2c(c1)ccc1ccccc12,inactive,–
CC(=O)OCC(=O)[C@@]12N=C(C)O[C@@H]1C[C@H]1[C@@H]3CCC4=CC(=O)C=C[C@]4(C)[C@H]3[C@@H](O)C[C@@]12C,inactive,–
Cc1ccc2oc(=O)ccc2c1,inactive,–
CCC(O)OC(O)CC (stereo unspecified),inactive,–
O=C(O)c1ccc(C(=O)O)cc1,inactive,–
CCCCCCCCCCCCc1ccccc1,–,7.86% (inactive)
CCCCCC1=CCCC1=O,inactive,–
CCCCC(CC)COC(=O)CCCCC(=O)OCC(CC)CCCC (stereo unspecified),inactive,–
CCCCCC(N)=O,inactive,–
CC(=O)c1ccccc1,inactive,–
CSCCC=O,inactive,–
Cc1ccc(N(C)C)cc1,inactive,–
CCCCCCCC(=O)OC,inactive,–
CCc1cccc(C)c1N,inactive,–
OCC(CO)(CBr)CBr,inactive,–
CC[C@H](C)C(=O)O[C@H]1C[C@@H](C)C=C2C=C[C@H](C)[C@H](CC[C@@H]3C[C@@H](O)CC(=O)O3)[C@H]21,69.6 µM (active) and inactive,–
CN(C)CCCN,inactive,–

SMILES,Potency,"activity change, negative = cytotoxicity"
O=S1(=O)CC=CC1,inactive,–
CC(C)(C)[C@@H](O)[C@@H](Cc1ccc(Cl)cc1)n1cncn1,inactive,–
C#CCN(C)Cc1ccccc1,inactive,–
C[Si](O[Si](C)(C)C)O[Si](C)(C)C,–,0.249% (inactive)
Oc1cccc2ccccc12,inactive,–
CCCCCC/C(C=O)=C\c1ccccc1,inactive,–
CCCCCCCCCCCCCCO,inactive,–
Nc1cc([N+](=O)[O-])ccc1O,48.6 µM (active) and 68.2 µM (active),–
O=C(O)c1cc(O)c(O)c(O)c1,43.7 µM (active),–
O=C(O)c1ccc2c(c1)C(=O)OC2=O,inactive,–
O=C(Oc1ccccc1)c1ccccc1,–,-1.57% (inactive)
OC[C@H]1O[C@@](CO)(O[C@H]2O[C@H](CO)[C@@H](O)[C@H](O)[C@H]2O)[C@@H](O)[C@@H]1O,inactive,–
O=c1[nH]c(=O)n([C@H]2C[C@H](O)[C@@H](CO)O2)cc1Br,inactive,–
CC(=O)CC(=O)Nc1ccccc1C,inactive,–
Fc1ccc(Br)cc1,inactive,–
CC(c1cc2ccccc2s1)N(O)C(N)=O (stereo unspecified),inactive,–
C=CCOC(=O)c1ccccc1C(=O)OCC=C,inactive,–
CC1CCC(C(C)C)C(O)C1 (stereo unspecified),inactive,–
Cc1cccnc1,inactive,–

# Molecular target: Nuclear receptor subfamily 1 group I member 2 (Homo sapiens) (UniProt O75469)
# Assay: Human pregnane X receptor (PXR) small molecule agonists, qHTS assay (AID 1346982); note: nearly all actives have a fitted effect of over 35% in size; note: potency is the fitted concentration of half-maximal effect
# Details: PXR-Luc HepG2, CYP3A4 luciferase reporter, 24 h; series mostly up to 92.4 µM; activation: at the top concentration
# Method in brief: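 Agonist mode: luminescence from ONE-Glo after 24 h compound exposure at 37C in HepG2 cells carrying hPXR-responsive CYP3A4 luciferase, plated in charcoal-stripped serum medium 5 h beforehand.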
# Sequence of Nuclear receptor subfamily 1 group I member 2 (Homo sapiens) (O75469 whole entry, looked up): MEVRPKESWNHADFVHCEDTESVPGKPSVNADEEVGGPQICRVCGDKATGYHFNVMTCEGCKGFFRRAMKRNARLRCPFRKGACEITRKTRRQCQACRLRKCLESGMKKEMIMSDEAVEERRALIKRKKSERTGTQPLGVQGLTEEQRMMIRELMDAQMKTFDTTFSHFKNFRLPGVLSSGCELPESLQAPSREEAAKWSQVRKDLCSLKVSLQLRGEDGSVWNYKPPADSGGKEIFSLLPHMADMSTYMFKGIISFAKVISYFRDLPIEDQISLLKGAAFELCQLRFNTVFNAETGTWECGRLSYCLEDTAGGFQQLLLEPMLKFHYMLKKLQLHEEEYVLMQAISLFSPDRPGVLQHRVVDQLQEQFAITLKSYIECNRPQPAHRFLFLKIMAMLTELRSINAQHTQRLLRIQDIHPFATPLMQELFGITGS
SMILES,Potency,activation
O=c1[nH]c(=O)n([C@H]2CCCO2)cc1F,inactive,–
C=CCNC(N)=S,–,7.83% [at 42.5 µM] (inactive)
c1ccc2c(c1)ccc1ccccc12,–,-0.247% (inactive)
CC(=O)OCC(=O)[C@@]12N=C(C)O[C@@H]1C[C@H]1[C@@H]3CCC4=CC(=O)C=C[C@]4(C)[C@H]3[C@@H](O)C[C@@]12C,17.2 µM (active),–
Cc1ccc2oc(=O)ccc2c1,31.5 µM (active) and inactive,–
CCC(O)OC(O)CC (stereo unspecified),inactive,–
O=C(O)c1ccc(C(=O)O)cc1,inactive,–
CCCCCCCCCCCCc1ccccc1,inactive,–
CCCCCC1=CCCC1=O,62.4 µM (active) and inactive,–
CCCCC(CC)COC(=O)CCCCC(=O)OCC(CC)CCCC (stereo unspecified),–,-5.84% (inactive)
CCCCCC(N)=O,inactive,–
CC(=O)c1ccccc1,inactive,–
CSCCC=O,–,22.8% (inactive)
Cc1ccc(N(C)C)cc1,–,17.2% (inactive)
CCCCCCCC(=O)OC,inactive,–
CCc1cccc(C)c1N,59.2 µM (active) and inactive,–
OCC(CO)(CBr)CBr,inactive,–
CC[C@H](C)C(=O)O[C@H]1C[C@@H](C)C=C2C=C[C@H](C)[C@H](CC[C@@H]3C[C@@H](O)CC(=O)O3)[C@H]21,24.7 µM (active) and inactive,–
CN(C)CCCN,inactive,–

SMILES,Potency,activation
O=S1(=O)CC=CC1,52.6 µM (active) and inactive,–
CC(C)(C)[C@@H](O)[C@@H](Cc1ccc(Cl)cc1)n1cncn1,34.1 µM (active),–
C#CCN(C)Cc1ccccc1,inactive,–
C[Si](O[Si](C)(C)C)O[Si](C)(C)C,inactive,–
CCCCCC/C(C=O)=C\c1ccccc1,inactive,–
CCCCCCCCCCCCCCO,inactive,–
Nc1cc([N+](=O)[O-])ccc1O,–,14.6% (inactive)
O=C(O)c1cc(O)c(O)c(O)c1,inactive,–
O=C(O)c1ccc2c(c1)C(=O)OC2=O,–,6.19% (inactive)
O=C(Oc1ccccc1)c1ccccc1,inactive,–
OC[C@H]1O[C@@](CO)(O[C@H]2O[C@H](CO)[C@@H](O)[C@H](O)[C@H]2O)[C@@H](O)[C@@H]1O,inactive and 27.3 µM (active),–
O=c1[nH]c(=O)n([C@H]2C[C@H](O)[C@@H](CO)O2)cc1Br,12.4 µM (active) and inactive,–
CC(=O)CC(=O)Nc1ccccc1C,inactive,–
Fc1ccc(Br)cc1,inactive,–
CC(c1cc2ccccc2s1)N(O)C(N)=O (stereo unspecified),34.4 µM (active) and inactive,–
C=CCOC(=O)c1ccccc1C(=O)OCC=C,inactive,–
CC1CCC(C(C)C)C(O)C1 (stereo unspecified),inactive,–
Cc1cccnc1,inactive,–
